We go through 70 sequences from PubChem BioAssay AID1347426 (Functional Genomics Laboratory (NCATS/FGL), 2020).

In all, about 31,000 sequences went through this assay and about 1,400 (4.5%) were called active. Shown is part of a subset that was picked to be rich in actives. Values without a mark were called inactive.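 How the source made its calls: active means median seed-adjusted z-score above 1 or below -1; inactive means the rest.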

This experiment can be described thus: Novel Modifiers of Survival Motor Neuron (SMN) Protein: Gene Identification via Genome-wide siRNA Screen. The settings on record: HEK293T SMN2-luciferase reporter, siRNA knockdown, 72 h; actives lie on both sides. The text has this: Spinal muscular atrophy (SMA) is the most common neuromuscular autosomal recessive disorder and one of the leading genetic causes of infant death. SMA results from mutations inducing loss of function or deletion in the survival of motor neuron-1 gene (SMN1), leading to deficiency of the survival motor neuron (SMN) protein. Although a second nearly identical gene, SMN2, is retained in humans, its expression primarily produces an aberrantly spliced isoform that is largely unstable and quickly degraded. We performed a genome-wide RNAi screen using a cell-based reporter assay to identify genes and pathways that modulate SMN protein stability. The screen identified over 200 genes that led to the greatest increase or decrease in luciferase expression.
Using HEK293T cells stably expressing a luciferase reporter that combines the promoter and splicing based cassettes in tandem with the major portion of the native SMN2 cDNA with luciferase, we performed a genome-wide RNAi screen to identify modulators of SMN protein levels. Luciferase is expressed when full-length SMN protein is generated with luminescence signal proportional to SMN protein levels. Our luciferase-based reporter assay was used to screen Ambion Silencer Select Human Druggable Genome siRNA library (10418 genes, 3 unique siRNAs per gene) using lipid-based reverse transfection.
Briefly, 1 pmol of each siRNA was spotted to a well of a 384-well plate (Corning, Corning, NY) and 20 microL of serum-free DMEM containing […] of Lipofectamine RNAiMax (Life Technologies, Carlsbad, CA) was then added to each well. Transfected cells were maintained at 37 degrees C in 5% CO2 for 72 hours, 20 microL of ONE-Glo Reagent (Promega) was added to wells for luciferase quantification. Raw luminescence reads were normalized to Ambion(R) Silencer(R) Negative Control #2 siRNA, then log10 transformed. A robust statistical measure of median absolute deviation (MAD) to standardize siRNA activities from each screen. Common Seed Analysis was used to help prioritize clean hits as opposed to those appearing to arise from seed based off-target effects. Candidate modulators were defined as the genes having a MAD score greater than 1.0 or less than -1.0.
Take CCACGGUGAUAACAGACAUTT against ALDH8A1: the median seed-adjusted z-score was 0.0628. To GCAAGAGUCGUUCACCAGATT against MGMT belongs -0.0549; to UUACUUUCCUAGUAAGCAATT against GNA12, 0.598. To GGAUGUAAGUUGUCCAAUATT against SUZ12 belongs -1.65 (active). To CCACCUUCAAUAUCGAGUUTT against DRD3 belongs 0.0447; to CCAUGUAUCUGAGUGAUCATT against ERC2, 0.172; to AGACUAUGAUAGAAUCCCATT against LGI3, -0.0189.

For the sequence CAAAGAUUCUGACUGAUGATT against GPATCH4, the median seed-adjusted z-score was -0.519. The value for GCAAAUUGAUGAACCGGUUTT against CEP135 was -0.2; that for ACAAGAUGACCAACACUAATT against ARHGAP1 was -1.14 (active). To GCAAGGAUCAGUUUCCGGATT against RHOC belongs -0.579; to CAGCUUCAGGAGAAUGAAATT against PPP1CC, -0.344. Turning to GACUCUGAGUAUAAAGUGATT against BARHL1, the median seed-adjusted z-score is 0.397. To CAAAGACAAGGUCCCAUUUTT against IFI35 belongs 0.105; to GAAUGUAACUUCACAACCATT against ZHX2, 0.0708. To CAACAAGCGUAAGACCAAATT against SYTL5 belongs 0.192. As to GUAUAGAUCUCUAUUUCUATT against COPZ1, the median seed-adjusted z-score is -1.02 (active). To GCUUUGUGGUGUGGAGUAUTT against LTB4R belongs 0.498; to CAAGGUCAAGUGCGAGAAATT against MAFB, 0.674. To GGCCUAAGCUAAAUCGAGATT against SKP2 belongs -0.126. For the sequence CCUGGAGAGUUACUUUGAATT against CCL23, the median seed-adjusted z-score is -0.285. To GCAUCGACGUGAUCACCAUTT against GPR26 belongs -1.33 (active); to GAAGUGUUUGAAUCUCGUATT against AKAP3, 0.0138; to GCAGUACACGAGAAAGUCATT against 1-Sep, 0.0103. To AGGGCUAUCUGGUAUCUGUTT against SNRPF belongs -2.66 (active). The value for UCCUCAACGUGUGCGAUGATT against KCNG1 was -0.00995; that for GCAGCAUCAAUGUCUGGAATT against SLC6A8 was -0.0673; that for GGGACUUUUGCAAAGGAAATT against CLEC5A was -1.07 (active). Turning to CCGCUGAACCUGUUGAAGATT against SGMS2, the median seed-adjusted z-score was -0.492. To GCCUUGAACCUAGGACCAATT against PRAF2 belongs -0.326; to CCACGUGUCUAACACCAAUTT against KRT79, 0.338; to GAAGCAUGAUGGACAGGAUTT against ISOC1, 0.104.

Consider GAUACGCUAUGAACUCUCATT against RCE1, for which the median seed-adjusted z-score was -1.19 (active).

With GGAGCACAGAAUACCGGAATT against C3orf64, the median seed-adjusted z-score was 0.0771. To GCACGUAAGCUGAACACUATT against PRC1 belongs -0.0195; to GACUACGACUGGUUCUUCATT against CSGLCA-T, 0.146. The value for GGAGAGCUGUUGGUACUUUTT against TAAR9 was -1.07 (active); that for GAAGAGCUCUUAGAGUGUATT against BCAT1 was -0.604; that for CAUUCACCACAAUAGCUAUTT against GPR1 was 0.0609. To GCGCAGCCUUUAGAGGAUATT against UBE2J1 belongs -1.2 (active); to CAAUAUUCCGUACAUAGAATT against MRAS, 0.032; to GCGUGUUCCCAAUAGUGUATT against OGT, 0.411. GGAUCAAUGUGACGGAGAATT against EMILIN2: the median seed-adjusted z-score is 0.726. Consider CAAGCAUAUUAAUGAGGUUTT against DYRK1A, for which the median seed-adjusted z-score is -1.3 (active).

Take ACAAGACUUAUGCAAGAUATT against XRCC6BP1: the median seed-adjusted z-score is 0.128. Turning to GCCUUUCAGCAUGCGGUUATT against GDPD1, the median seed-adjusted z-score was 0.527. To UCGCAAAGGUGAACACUCATT against PIN1 belongs 0.156. To AAUCAGAUCAAAAACAUAATT against TNFRSF10C belongs 0. The value for GGGAGAGUGUGCUACGAAATT against NEIL1 was -0.168; that for GGUGUAAUAAUGUCCUUUATT against SNRPF was -2.66 (active). With GGAAGACCUUACACGGUUATT against EIF3E, the median seed-adjusted z-score is 0.549. Take CCUGUUUCCGUGAAGAAAATT against CXCR4: the median seed-adjusted z-score was -0.347. With CCACCAAUCACGAACCUAATT against IL3RA, the median seed-adjusted z-score is -0.951. Take GCCUUCUCCCUAUUUGAUATT against CALM1: the median seed-adjusted z-score was 0.355. The value for CGAUUACGCUUCAGAGAUATT against PTP4A2 was -1.45 (active); that for GGAAAUUAGCUGCAGCUGATT against PPP1R2 was 0.208. On to GAUUGCAUAUUACAAACGATT against GIN1, for which the median seed-adjusted z-score is -0.0585.

CAUUUGGUCUAGACAGUUUTT against TDP1: the median seed-adjusted z-score was -0.352. The value for CUGUUGAAAUGUAAAACGATT against VNN1 was 0.549; that for GCAAGAUCUCUAUUGGUAUTT against ABCC4 was -1.66 (active); that for CGUAAAUCCCUAAUCUUUATT against FOXJ1 was -0.553. The value for CGGUAUUAUUGUCAUUGCATT against UBE2K was 0.497. Turning to CCUUCUGUAGGAUGCAUUUTT against LY6G5B, the median seed-adjusted z-score is -1.29 (active). GCAUCUAUGUAACAAAGAUTT against DLG4: the median seed-adjusted z-score was -0.498. Take GAUACGUACUAUGACCGAATT against TGM7: the median seed-adjusted z-score is 0.244. The value for CCAAGAUGCUCAGUCAUCATT against MAP4K1 was 0; that for GUACCGAGAGAAUAACAAATT against SYP was -0.0289. To GUGUUAUAACAAUCGAAGATT against CAPSL belongs -0.168. Take CUGUCCAUAGUGUCAUUAATT against GALNT1: the median seed-adjusted z-score is -0.164. The value for GUUGAGCCCUUGUAUAUUATT against UBE2C was 0.
